Activity calls are given as the source filed them.
What was measured:
[1] = optical density shifts of acrAB sulA E. coli – strain DRC41, OD650, 48 h, E. coli filamentation inducer project, primary screen (AID 1152); conditions: higher = more signal, called active from +8 up or from −8 down;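 note: E. coli MC1000 strain DRC41 lacking acrAB efflux pump and sulA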
[2] = probe aLefty1 binding on compound microarray – biochemical, small-molecule microarray, 635/667 nm fluorescence, primary screen (AID 1153); conditions: higher = more signal;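 note: score merges spot fluorescence with signal-to-noise ratio from the scanned slide images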
[3] = plasmodial surface anion channel blockers, osmotic lysis – cell-based, P. falciparum Indochina, OD700, 1 h, primary screen (AID 1154); conditions: P. falciparum Indochina infected RBC osmotic lysis, higher = more signal, called active from +8 up or from −8 down
[4] = plasmodial surface anion channel blockers, osmotic lysis – cell-based, P. falciparum Indochina, OD700, 2 h, primary screen (AID 1155);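 note: lysis reports solute entry through the parasite surface anion channel PSAC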; conditions: P. falciparum Indochina infected erythrocytes, higher = more signal, called active from +8 up or from −8 down
[5] = changes in parasitized red cell lysis, either direction – P. falciparum Indochina, OD700, 3 h, PSAC antagonist project, primary screen (AID 1156); conditions: P. falciparum-infected erythrocytes, osmotic lysis, higher = more signal, called active from +8 up or from −8 down
[6] = plasmodial surface anion channel blockers, osmotic lysis – cell-based, P. falciparum Indochina, OD700, 18 h, primary screen (AID 1157); conditions: P. falciparum Indochina infected erythrocytes, osmotic lysis OD700, 18 h; higher = more signal, called active from +8 up or from −8 down
[7] = S6 kinase pathway phospho-S6 level changes – cell-based, A549, cytoblot, luminescence, serum-stimulated, primary screen (AID 1158); conditions: 5 h, higher = more signal;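 note: serum-stimulated A549 lung adenocarcinoma cells; signal is phosphorylated S6 detected by cytoblot immunostaining with HRP secondary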
[8] = target: NADPH oxidase 2 (Homo sapiens) (UniProt P04839); assay: compounds shifting NOX2 Amplex Red fluorescence – cell-based, HEK293-NOX2, PMA-stimulated, NOX inhibitor project, primary screen (AID 1159); conditions: 45 min, higher = more signal, called active from +8 up or from −8 down; note: test concentration not given here
[9] = target: NADPH oxidase 4 (Homo sapiens) (UniProt Q9NPH5); assay: compounds shifting NOX4 Amplex Red fluorescence – cell-based, HEK293-NOX4, tetracycline-induced, NOX inhibitor project, primary screen (AID 1160); conditions: HEK293-NOX4, Amplex Red H2O2 fluorescence, 45 min; higher = more signal, called active from +8 up or from −8 down
[10] = target: NADPH oxidase 5 (Homo sapiens) (UniProt Q96PH1); assay: compounds shifting NOX5 Amplex Red fluorescence – cell-based, HEK293-NOX5, NOX inhibitor project, primary screen (AID 1161); conditions: HEK293-NOX5, ionomycin, 45 min, higher = more signal
[11] = compound effects on lung adenocarcinoma cell viability – A549, calcein-AM fluorescence, 48 h, basal, profiling panel (AID 1162); conditions: higher = more signal; note: test concentration not given here
[12] = compound effects on differentiated 3T3-L1 adipocyte viability – cell-based, 3T3-L1 adipocytes, calcein-AM fluorescence, 48 h, basal, profiling panel (AID 1163); conditions: 3T3-L1 adipocytes viability, higher = more signal; note: test concentration not given here
[13] = compound effects on hepatocellular carcinoma cell viability – HepG2, calcein-AM fluorescence, 48 h, basal, profiling panel (AID 1164); conditions: higher = more signal; note: test concentration not given here
[14] = compound effects on multiple myeloma cell viability – MM1S, calcein-AM fluorescence, 48 h, basal, profiling panel (AID 1165); conditions: higher = more signal; note: test concentration not given here
[15] = calcein-AM signal in unstimulated myeloma cells – cell-based, calcein-AM fluorescence, 48 h, PK04 Diversity Set, profiling panel (AID 1166); conditions: RPMI8226 myeloma viability, higher = more signal;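 note: cells grown under basal conditions without added stimulus; test concentration not given here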
[16] = JC-1 mitochondrial signal, unstimulated HepG2 cells – cell-based, JC-1 fluorescence, 24 h, 100 nL compound, profiling panel (AID 1167); conditions: HepG2 mitochondrial potential, higher = more signal; note: test concentration not given here
[17] = JC-1 mitochondrial signal, unstimulated adipocytes – cell-based, JC-1 fluorescence, 3T3-L1 adipocytes, 24 h, 100 nL compound, profiling panel (AID 1168); conditions: JC-1 mitochondrial fluorescence, higher = more signal, called active from +8 up or from −8 down; note: test concentration not given here
[18] = JC-1 mitochondrial signal, unstimulated myeloma cells – cell-based, JC-1 fluorescence, RPMI8226, 24 h, 100 nL compound, profiling panel (AID 1169); conditions: JC-1 mitochondrial potential fluorescence, higher = more signal; note: test concentration not given here
[19] = JC-1 mitochondrial signal, unstimulated MM1S myeloma – cell-based, JC-1 fluorescence, 24 h, 100 nL compound, profiling panel (AID 1170); conditions: MM1S mitochondrial potential, higher = more signal; note: test concentration not given here
[20] = resazurin metabolic signal in A549 cells – cell-based, resazurin fluorescence, 24 h, PK04 Diversity Set, profiling panel (AID 1171); conditions: A549 viability, higher = more signal, called active from +8 up or from −8 down; note: test concentration not given here

NADPH oxidase 5 (Homo sapiens), sequence (Q96PH1 whole entry, looked up): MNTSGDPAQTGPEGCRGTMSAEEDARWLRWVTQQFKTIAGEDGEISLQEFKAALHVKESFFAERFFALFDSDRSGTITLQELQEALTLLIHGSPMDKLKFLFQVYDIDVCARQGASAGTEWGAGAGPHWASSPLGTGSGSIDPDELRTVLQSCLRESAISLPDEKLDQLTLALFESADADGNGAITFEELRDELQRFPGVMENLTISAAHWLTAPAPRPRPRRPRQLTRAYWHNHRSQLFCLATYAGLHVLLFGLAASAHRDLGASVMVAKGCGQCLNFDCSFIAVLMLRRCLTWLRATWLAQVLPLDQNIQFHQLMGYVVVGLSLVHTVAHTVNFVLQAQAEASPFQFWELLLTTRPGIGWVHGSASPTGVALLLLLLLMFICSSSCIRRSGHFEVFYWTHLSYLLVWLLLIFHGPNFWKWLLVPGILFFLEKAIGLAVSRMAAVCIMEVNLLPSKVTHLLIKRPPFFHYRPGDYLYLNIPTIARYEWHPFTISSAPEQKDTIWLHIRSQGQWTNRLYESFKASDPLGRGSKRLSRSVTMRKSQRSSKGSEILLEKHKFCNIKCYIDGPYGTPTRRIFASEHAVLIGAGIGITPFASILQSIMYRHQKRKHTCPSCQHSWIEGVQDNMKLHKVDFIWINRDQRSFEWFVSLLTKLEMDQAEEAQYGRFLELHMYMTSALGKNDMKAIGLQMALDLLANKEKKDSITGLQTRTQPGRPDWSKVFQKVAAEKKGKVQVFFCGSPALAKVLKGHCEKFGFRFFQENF
NADPH oxidase 2 (Homo sapiens), sequence (P04839 whole entry, looked up): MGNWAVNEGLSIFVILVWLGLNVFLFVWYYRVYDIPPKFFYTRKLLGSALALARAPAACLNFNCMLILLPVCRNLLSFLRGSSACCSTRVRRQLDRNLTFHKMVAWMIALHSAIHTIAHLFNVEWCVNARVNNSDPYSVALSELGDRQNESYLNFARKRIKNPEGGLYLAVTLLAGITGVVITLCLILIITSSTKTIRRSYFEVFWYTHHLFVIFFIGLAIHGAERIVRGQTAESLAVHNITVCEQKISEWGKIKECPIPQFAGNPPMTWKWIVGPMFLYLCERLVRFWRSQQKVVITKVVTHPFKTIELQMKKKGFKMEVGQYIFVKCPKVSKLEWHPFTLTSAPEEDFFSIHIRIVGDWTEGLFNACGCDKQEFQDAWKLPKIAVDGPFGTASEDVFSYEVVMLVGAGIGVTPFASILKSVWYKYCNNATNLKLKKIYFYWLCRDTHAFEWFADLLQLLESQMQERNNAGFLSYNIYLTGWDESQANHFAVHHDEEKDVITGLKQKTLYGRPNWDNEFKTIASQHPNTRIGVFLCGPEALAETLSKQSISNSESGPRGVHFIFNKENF
NADPH oxidase 4 (Homo sapiens), sequence (Q9NPH5 whole entry, looked up): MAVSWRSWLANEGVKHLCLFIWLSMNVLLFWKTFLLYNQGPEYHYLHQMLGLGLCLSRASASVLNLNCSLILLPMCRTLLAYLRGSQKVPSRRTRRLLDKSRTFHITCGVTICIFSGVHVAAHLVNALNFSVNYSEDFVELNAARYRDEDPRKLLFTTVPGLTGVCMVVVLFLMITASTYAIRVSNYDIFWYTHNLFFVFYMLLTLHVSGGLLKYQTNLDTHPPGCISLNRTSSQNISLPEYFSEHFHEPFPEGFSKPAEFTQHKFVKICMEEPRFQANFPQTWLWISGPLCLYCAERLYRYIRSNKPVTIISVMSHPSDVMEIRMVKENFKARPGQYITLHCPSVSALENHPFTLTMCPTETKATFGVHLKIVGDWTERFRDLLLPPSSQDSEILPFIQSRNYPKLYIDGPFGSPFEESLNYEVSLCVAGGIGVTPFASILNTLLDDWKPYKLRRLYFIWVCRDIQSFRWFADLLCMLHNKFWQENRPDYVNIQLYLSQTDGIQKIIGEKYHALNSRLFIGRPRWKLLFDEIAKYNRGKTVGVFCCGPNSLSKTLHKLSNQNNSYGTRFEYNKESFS

Row | SMILES | z-score [1] | composite z-score [2] | z-score [3] | z-score [4] | z-score [5] | z-score [6] | z-score [7] | z-score [8] | z-score [9] | z-score [10] | z-score [11] | z-score [12] | z-score [13] | z-score [14] | z-score [15] | z-score [16] | z-score [17] | z-score [18] | z-score [19] | z-score [20]
1 | Cc1c(NC(=O)CC#N)c(=O)n(-c2ccccc2)n1C | 1.47 (inactive) | -0.193 | -0.794 (inactive) | -1.31 (inactive) | -0.202 (inactive) | -1.31 (inactive) | 2.17 | -0.463 (inactive) | -0.0592 (inactive) | 0.66 | 1.62 | 0.317 | 0.954 | 0.0823 | 0.106 | 1.42 | 0.166 (inactive) | -0.128 | -0.63 | 0.234 (inactive)
2 | COC(=O)C[C@@H]1C[C@H](C)[C@]2(O1)C(=O)N(Cc1ccccc1)c1ccc(NC(C)=O)cc12 | 0.442 (inactive) | -0.193 | 1.66 (inactive) | -0.0327 (inactive) | 0.962 (inactive) | 0.0822 (inactive) | 0.525 | 0.627 (inactive) | -1.06 (inactive) | 2.27 | -0.0958 | 0.663 | -0.258 | 0.186 | -0.804 | -0.0913 | -0.551 (inactive) | -0.183 | 0.229 | -0.982 (inactive)
3 | O=C1O[C@@H](c2ccccc2)[C@@H](c2ccccc2)N2[C@@H](c3ccccc3OCCO)[C@]3(C(=O)Nc4ccc(C#CC5(O)CCCCCC5)cc43)[C@@H](C(=O)Nc3nc4ccccc4s3)[C@H]12 | -0.478 (inactive) | -0.12 | 3.1 (inactive) | 3.75 (inactive) | 1.96 (inactive) | 1.56 (inactive) | 0.361 | 1.42 (inactive) | 0.501 (inactive) | 1.28 | -1.49 | 0.601 | -3 | -3.22 | -4.17 | -2.67 | 2.71 (inactive) | -0.863 | -1.41 | -1.34 (inactive)
4 | COC(=O)[C@@]1(Cc2ccccc2)[C@H]2c3cc(C(=O)N(C)C)n(Cc4c(-c5ccccc5)noc4C)c3C[C@H]2CN1C(=O)c1ccccc1 | -2.11 (inactive) | 0.324 | 2.98 (inactive) | 1.2 (inactive) | 0.57 (inactive) | 1.11 (inactive) | -0.505 | 0.931 (inactive) | 1.32 (inactive) | 1.1 | -0.914 | -1 | -1.41 | -1.05 | -1.09 | 2.14 | -1.05 (inactive) | 0.168 | -0.822 | -0.702 (inactive)
5 | CCOC(=O)C[C@H]1[C@H](OC(=O)c2ccc(-c3ccccc3)cc2)[C@@H](NC(=O)c2ccc(-c3ccccc3)cc2)c2cc(OCCCO)ccc2N1C(=O)Cc1ccc(OC)cc1 | -0.783 (inactive) | -0.0061 | 11.4 (active) | 0.618 (inactive) | -0.397 (inactive) | 0.602 (inactive) | 0.491 | -1.3 (inactive) | 0.622 (inactive) | -0.0798 | -0.457 | 0.485 | -0.0494 | -0.781 | 0.0196 | 1.15 | 0.458 (inactive) | -0.00497 | 0.413 | 0.0992 (inactive)
6 | C=CCOC(=O)[C@H]1[C@@H]2C(=O)O[C@@H](c3ccccc3)[C@@H](c3ccccc3)N2[C@@H](c2ccc(OCCOC(=O)[C@@H]3C[C@@H]4C(=O)N5CCC[C@H]5C(=O)N4[C@@H]3c3ccc(O)cc3)cc2)[C@]12C(=O)Nc1ccccc12 | 0.891 (inactive) | 0.137 | 2.72 (inactive) | 1.04 (inactive) | 2.96 (inactive) | 0.668 (inactive) | 0.193 | 1.64 (inactive) | 1.21 (inactive) | 1.57 | 0.924 | 0.038 | -0.139 | 0.603 | 0.876 | -1.42 | 1.74 (inactive) | -0.212 | -0.786 | 0.362 (inactive)
7 | COc1ccc([Si](C)(C)[C@@H]2[C@@H](CC(=O)N3CCC[C@H]3CO)O[C@]3(C(=O)N(C)c4c(Br)cc(C)cc43)[C@H]2C)cc1 | -0.674 (inactive) | -0.251 | 5.59 (inactive) | 0.576 (inactive) | 0.405 (inactive) | 0.768 (inactive) | -0.415 | 1.73 (inactive) | 1.17 (inactive) | 3.69 | 0.49 | 0.406 | 1.03 | -0.929 | -1.04 | 1.02 | 0.0349 (inactive) | -0.489 | -0.0745 | 0.206 (inactive)
8 | COCC1=C2[C@@H](CCc3ccccc3)OB(O)C[C@@H]2[C@@H]2C(=O)N(Cc3ccccc3)C(=O)[C@@H]2C1 | -0.536 (inactive) | -0.0573 | 1.75 (inactive) | -0.0799 (inactive) | -0.558 (inactive) | 0.0831 (inactive) | 0.533 | -0.0858 (inactive) | 0.552 (inactive) | 0.974 | 0.0476 | 0.873 | 0.128 | -1.51 | -0.138 | -1.59 | -0.897 (inactive) | -0.812 | 0.24 | 0.21 (inactive)
9 | COCCOC(=O)N1C(=O)[C@@]2(c3cc(C#CCC(C(=O)OC)C(=O)OC)ccc31)[C@H](c1ccc(O)cc1)N1[C@H](c3ccccc3)[C@H](c3ccccc3)OC(=O)[C@H]1[C@@H]2C(N)=O | -0.648 (inactive) | 0.245 | 9.52 (active) | 1.33 (inactive) | 0.0021 (inactive) | 0.213 (inactive) | -0.185 | 1.4 (inactive) | 0.525 (inactive) | 1.14 | -0.78 | 0.618 | -0.568 | -2.89 | -3.48 | -1.63 | -0.791 (inactive) | -0.799 | 0.0557 | -0.195 (inactive)
10 | [N-]=[N+]=Nc1ccccc1[C@H]1OC(c2ccc(OCCCO)cc2)=N[C@@]1(CCS(=O)(=O)c1ccccc1)C(=O)O | 0.671 (inactive) | 0.373 | 31.2 (active) | 24.9 (active) | 1.32 (inactive) | 4.75 (inactive) | -0.351 | -2.11 (inactive) | 0.851 (inactive) | -0.73 | 0.318 | 1.69 | -0.0825 | -1.42 | 0.682 | -3.45 | -1.65 (inactive) | 0.0104 | -0.0976 | 0.315 (inactive)
11 | COc1ccc([Si](C)(C)[C@H]2[C@H](CC(=O)N(CCO)Cc3ccccc3)O[C@@]3(C(=O)N(Cc4cccc(N5CCC5=O)c4)c4ccccc43)[C@@H]2C)cc1 | 2.2 (inactive) | 0.356 | 11.6 (active) | 1.88 (inactive) | -0.614 (inactive) | -0.356 (inactive) | 0.408 | 0.804 (inactive) | 0.957 (inactive) | 1.43 | -1.42 | 1.48 | -1.93 | -1.6 | -4.08 | 0.967 | 0.498 (inactive) | -0.873 | -1.27 | -1.97 (inactive)
12 | O=C1OCC=C[C@H]2OC34C=CCN(c5ccc(Cl)cc5)C(=O)[C@H]3N(CCCCCCO)C(=O)[C@@H]4[C@@H]12 (stereo not given in full) | 0.49 (inactive) | 0.135 | 1.73 (inactive) | 0.398 (inactive) | 0.497 (inactive) | 0.476 (inactive) | -0.243 | 1.42 (inactive) | -0.583 (inactive) | 1.96 | 0.32 | -0.122 | 0.955 | 1.12 | 0.057 | 0.715 | 0.26 (inactive) | 0.231 | 1.5 | 1.12 (inactive)
13 | COc1ccc(C#Cc2ccc3c(c2)[C@]2(C(=O)N3)[C@H](c3ccc(O)cc3)N3[C@H](c4ccccc4)[C@H](c4ccccc4)OC(=O)[C@H]3[C@@H]2C(=O)NC[C@H](O)c2ccccc2)cc1 | 0.735 (inactive) | -0.021 | 1.1 (inactive) | 1.09 (inactive) | 0.541 (inactive) | 0.859 (inactive) | -0.193 | 1.91 (inactive) | -0.0599 (inactive) | 0.22 | -1.1 | 0.72 | -0.513 | -3 | -4.58 | -1.8 | 1.94 (inactive) | -1.12 | -1.3 | -0.475 (inactive)

Source: PubChem BioAssay
